For eight compounds, growth results are on record in PubChem BioAssay (NCI).

Molecules are shown by their SMILES. This is part of a sample that, as a whole, favours compounds with a hit. Of some 83,000 tested, about 20% had one in any assay.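 In brief: 96-well plates, 48 h treatment, single concentration, percent growth endpoint.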 Values without a mark were called inactive. Calls of active or inactive are those of the source. How the source made its calls: active means growth percent below 10; inactive means the rest.

Test systems include NCI-H23 lung; NCI-H226 lung; NCI-H322M lung; HOP-62 NSCLC; NCI-H460 lung; HOP-92 NSCLC; NCI-H522 lung; A549/ATCC NSCLC; 786-0 renal; COLO 205 colon; DU-145 prostate; K-562 leukemia; MALME-3M melanoma; MDA-MB-231 breast; RXF 393 renal; SF-268 CNS; SF-295 CNS; SF-539 CNS; UACC-257 melanoma; M14 melanoma.
Holding throughout (test): NCI-60 one-dose screen, 48 h (100 = growth as untreated, 0 = no growth, -100 = all killed)
Common to all, as to conditions: 10 µM unless noted

With `COc1ccc(/C(=C\c2ccccc2)C(=O)O)cc1OC`, the growth in the assay with NCI-H23 lung is 93.6%; in the assay with NCI-H226 lung, 83.5%; in the assay with NCI-H322M lung, 98%; in the assay on HOP-62 NSCLC, 2.18% (active); with NCI-H460 lung, 101%; in the assay with HOP-92 NSCLC, 97.9%. The growth is 101% in the assay with NCI-H522 lung; 102% in the assay with A549/ATCC NSCLC; 104% in the assay with 786-0 renal; 100% with COLO 205 colon; 108% in the assay with DU-145 prostate; 134% with K-562 leukemia. Further, the growth in the assay on MALME-3M melanoma is 95.9%; with MDA-MB-231 breast it was 89.1%; in the assay with RXF 393 renal, 104%; with SF-268 CNS, 103%; with SF-295 CNS, 101%; with SF-539 CNS, 103%. In addition, the growth is 99.2% in the assay on UACC-257 melanoma and 98.3% in the assay with M14 melanoma.

In the case of `C#CCNC(=O)[C@H](Cc1ccccc1)NC(=O)[C@]12CC[C@@H](C(=C)C)[C@@H]1[C@H]1CC[C@@H]3[C@@]4(C)Cc5c([nH]c6ccccc56)C(C)(C)[C@@H]4CC[C@@]3(C)[C@]1(C)CC2`, the growth was 94.9% in the assay with NCI-H23 lung; 90.2% in the assay with NCI-H226 lung; 93.9% in the assay on NCI-H322M lung; 95.2% in the assay on HOP-62 NSCLC; 104% with NCI-H460 lung; 69.7% in the assay with HOP-92 NSCLC. Also, the growth in the assay with NCI-H522 lung is 87.9%; with A549/ATCC NSCLC, 84.7%; in the assay on 786-0 renal, 87.8%; in the assay on COLO 205 colon it was 97.8%; in the assay with DU-145 prostate it was 101%; in the assay with K-562 leukemia, 83.9%. The growth with MALME-3M melanoma was 113%; in the assay with MDA-MB-231 breast, 97.7%; with RXF 393 renal, 93.9%; with SF-268 CNS, 92.6%; in the assay on SF-295 CNS, 96.6%; in the assay with SF-539 CNS, 102%. The results for the growth in the assay on UACC-257 melanoma and with M14 melanoma were 96.7% and 96.4%, respectively.

As to `O=C(c1ccccc1)N1N=C(c2ccc(-n3ccc(C(F)(F)F)n3)cc2)CC1c1ccc[nH]1` (stereo not given), the growth with NCI-H23 lung is 96.4%; with NCI-H226 lung it was 95.1%; in the assay on NCI-H322M lung it was 80.6%; in the assay with HOP-62 NSCLC, 105%; with NCI-H460 lung, 100%; in the assay with HOP-92 NSCLC, 113%. Moreover, the growth with NCI-H522 lung is 76.5%; with A549/ATCC NSCLC, 82%; in the assay with 786-0 renal, 87.3%; in the assay on COLO 205 colon it was 101%; in the assay on DU-145 prostate it was 104%; in the assay with K-562 leukemia it was 65.1%. For the same compound, the growth with MALME-3M melanoma was 93.6%; with MDA-MB-231 breast it was 97.6%; in the assay on RXF 393 renal, 97.1%; in the assay on SF-268 CNS, 98.6%; in the assay with SF-295 CNS, 97.1%; with SF-539 CNS it was 92.6%. Further, the growth in the assay on UACC-257 melanoma is 90.1%; with M14 melanoma it was 79%.

Take `O=c1[nH]c(=O)[nH]c(=S)[nH]1`: the growth with NCI-H23 lung was 98.5%; in the assay on NCI-H226 lung it was 97.9%; in the assay with NCI-H322M lung, 95.6%; in the assay with HOP-62 NSCLC it was 102%; in the assay with NCI-H460 lung, 105%; in the assay on HOP-92 NSCLC it was 101%. The growth is 94.6% in the assay on NCI-H522 lung; 99.7% in the assay on A549/ATCC NSCLC; 102% in the assay on 786-0 renal; 103% in the assay on COLO 205 colon; 105% in the assay with DU-145 prostate; 105% with K-562 leukemia. Besides, the growth with MALME-3M melanoma is 98%; with MDA-MB-231 breast, 102%; in the assay with RXF 393 renal, 107%; with SF-268 CNS, 102%; in the assay on SF-295 CNS, 102%; with SF-539 CNS it was 98.8%. Further, the growth was 101% in the assay with UACC-257 melanoma and 100% in the assay with M14 melanoma.

Turning to `CN1CCCC1=Nc1ccccc1`, the growth with NCI-H23 lung is 93.7%; in the assay on NCI-H226 lung it was 104%; in the assay with NCI-H322M lung, 99.2%; with HOP-62 NSCLC, 103%; with NCI-H460 lung, 111%; with HOP-92 NSCLC, 89%. Further, the growth was 83.2% in the assay on NCI-H522 lung; 97.9% in the assay on A549/ATCC NSCLC; 115% in the assay with 786-0 renal; 110% with COLO 205 colon; 116% in the assay with DU-145 prostate; 100% with K-562 leukemia. Also, the growth in the assay with MALME-3M melanoma was 104%; in the assay on MDA-MB-231 breast, 109%; in the assay with RXF 393 renal, 103%; in the assay on SF-268 CNS, 124%; with SF-295 CNS, 96.7%; in the assay with SF-539 CNS, 113%. Also, the growth in the assay with UACC-257 melanoma is 101%; in the assay with M14 melanoma, 117%.

Consider `NC(=O)CN1CCN(c2ccccc2Cl)CC1`, for which the growth is 99.7% with NCI-H23 lung; 102% with NCI-H226 lung; 94.3% in the assay on NCI-H322M lung; 104% in the assay with HOP-62 NSCLC; 111% in the assay on NCI-H460 lung; 103% in the assay with HOP-92 NSCLC. Besides, the growth was 92.3% in the assay on NCI-H522 lung; 111% with A549/ATCC NSCLC; 91.6% with 786-0 renal; 110% with COLO 205 colon; 108% in the assay with DU-145 prostate; 97.2% with K-562 leukemia. Also, the growth was 104% in the assay on MALME-3M melanoma; 102% in the assay with MDA-MB-231 breast; 112% in the assay with RXF 393 renal; 106% in the assay on SF-268 CNS; 97.9% with SF-295 CNS; 107% in the assay with SF-539 CNS. Besides, the growth is 107% with UACC-257 melanoma and 102% with M14 melanoma.

As to `c1ccc2c(-c3c4ccsc4cc4[nH]c5ccccc5c34)c[nH]c2c1`, the growth in the assay with NCI-H23 lung was 51.6%; with NCI-H226 lung it was 67.9%; in the assay on NCI-H322M lung it was 69.6%; with HOP-62 NSCLC it was 39.7%; with NCI-H460 lung, 11.6%; in the assay with HOP-92 NSCLC it was 63.1%. Further, the growth is 22.7% with NCI-H522 lung; 39.2% in the assay with A549/ATCC NSCLC; 27.9% in the assay on 786-0 renal; 58.4% with COLO 205 colon; 66.3% in the assay on DU-145 prostate; 16% in the assay with K-562 leukemia. Also, the growth in the assay with MALME-3M melanoma is 46.7%; with MDA-MB-231 breast, 55%; with RXF 393 renal it was 32.2%; in the assay with SF-268 CNS, 40.7%; with SF-295 CNS it was 26.7%; in the assay with SF-539 CNS, 17.9%. Moreover, the growth in the assay on UACC-257 melanoma is 66.9%; with M14 melanoma, 8.79% (active).

Turning to `C[C@H]1[C@H](C)CC[C@]2(CO)CC[C@]3(C)C(=CC[C@@H]4[C@@]5(C)CCCNC(C)(C)[C@@H]5CC[C@]43C)[C@H]12`, the growth with NCI-H23 lung was 36.1%; with NCI-H226 lung, -99% (active); in the assay with NCI-H322M lung, -17.9% (active); in the assay with HOP-62 NSCLC it was -23.1% (active); in the assay with NCI-H460 lung it was -83.3% (active); in the assay with HOP-92 NSCLC, -5.92% (active). Moreover, the growth in the assay with NCI-H522 lung is -77.8% (active); in the assay with A549/ATCC NSCLC it was 12%; in the assay with 786-0 renal, -81% (active); in the assay with COLO 205 colon, -78.3% (active); in the assay with DU-145 prostate, -17.4% (active); in the assay on K-562 leukemia, -49.1% (active). Further, the growth in the assay with MALME-3M melanoma is -71.9% (active); in the assay on MDA-MB-231 breast it was -54.8% (active); in the assay on RXF 393 renal, -27.9% (active); in the assay with SF-268 CNS, 5.71% (active); in the assay on SF-295 CNS it was -64.6% (active); in the assay with SF-539 CNS, -36.5% (active). For the same compound, the growth with UACC-257 melanoma is -36.9% (active); in the assay on M14 melanoma it was -73.2% (active).
